Assay [1] concerns the target Lysosomal acid glucosylceramidase (Homo sapiens) (UniProt P04062). Briefly: Glucocerebrosidase-p2 (AID 348; in the data active = potency below about 10 µM; note: potency is the fitted concentration of half-maximal effect). Particulars: purified GBA, blue fluorogenic substrate, 40 min. Summed up:
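Normal human glucocerebrosidase (0.2 nM) with blue fluorogenic substrate (80 uM final) in citrate/phosphate pH 5.9 with 10mM sodium taurocholate, 0.01% tween-20; 40 min RT, NaOH/glycine stop; fluorescence Ex 365/Em 440; AC50 from a titration from 0.6 nM upwards.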

A short description of assay [2]: AP1 Signaling Pathway (AID 357; active = well fitted curve in either direction with a large enough effect, not every such curve was filed as active; note: % is set by controls: 0 for no effect and ±100 for the full control effect). Particulars: ME-180 AP-1-bla reporter, EGF-induced, beta-lactamase ratio, 5 h; at 7.69 µM (top of the series) unless noted. In outline: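 Read-out was the 460nm/530nm emission ratio (excitation 405nm) after CCF4 loading for 2.5 hours at room temperature. Cells carried an AP-1-driven beta-lactamase reporter, were stimulated with EC50 EGF plus compound for 5 hours, and AC50 values came from titrations.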

The target of assay [3] is Cytochrome P450 1A2 (Homo sapiens) (UniProt P05177). Briefly: p450-cyp1a2 (AID 410; calls by dose curve; note: potency is the fitted concentration of half-maximal effect). Particulars: recombinant CYP1A2, luciferin-ME demethylation, luminescence; series mostly up to 57 µM. Summed up:
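Luminescent demethylation readout: Luciferin-ME (100uM, equal to Km) turned over by 20nM CYP1A2 for 60 min at room temperature after NADPH regeneration addition, following 10 min compound preincubation. Normalization used 57 uM furafylline as full inhibition.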

Assay [4] is described as follows: Stat Signaling Pathway (AID 446; active = well fitted curve in either direction with a large enough effect, not every such curve was filed as active;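 note: ME-180 cervical cancer cells given 40 pM IL-6 alongside compound; SIE-controlled beta-lactamase reporter measured as 460/530 nm FRET emission ratio; % is set by controls: 0 for no effect and ±100 for the full control effect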). Particulars: ME-180 (cervical carcinoma) SIE beta-lactamase reporter, IL-6 stimulated, 5 h; at 7.69 µM (top of the series) unless noted. In outline: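 Overnight-plated ME-180 cells bearing a STAT Inducible Element beta-lactamase reporter; 5 h co-exposure to compound and 40 pM IL-6; values normalized to 300 pM IL-6 and 125 nM JAK inhibitor controls.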

Assay [5] deals with Glucocorticoid receptor (Homo sapiens) (UniProt P04150). Briefly: GR-GFP Redistribution (AID 450;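 active = compounds whose dose series gives a full or clear partial fitted curve of increased nuclear translocation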; note: potency is the fitted concentration of half-maximal effect). Particulars: U2OS GR-GFP nuclear translocation, laser cytometry, 2 h.
Glucocorticoid receptor (Homo sapiens), sequence (P04150 whole entry, looked up): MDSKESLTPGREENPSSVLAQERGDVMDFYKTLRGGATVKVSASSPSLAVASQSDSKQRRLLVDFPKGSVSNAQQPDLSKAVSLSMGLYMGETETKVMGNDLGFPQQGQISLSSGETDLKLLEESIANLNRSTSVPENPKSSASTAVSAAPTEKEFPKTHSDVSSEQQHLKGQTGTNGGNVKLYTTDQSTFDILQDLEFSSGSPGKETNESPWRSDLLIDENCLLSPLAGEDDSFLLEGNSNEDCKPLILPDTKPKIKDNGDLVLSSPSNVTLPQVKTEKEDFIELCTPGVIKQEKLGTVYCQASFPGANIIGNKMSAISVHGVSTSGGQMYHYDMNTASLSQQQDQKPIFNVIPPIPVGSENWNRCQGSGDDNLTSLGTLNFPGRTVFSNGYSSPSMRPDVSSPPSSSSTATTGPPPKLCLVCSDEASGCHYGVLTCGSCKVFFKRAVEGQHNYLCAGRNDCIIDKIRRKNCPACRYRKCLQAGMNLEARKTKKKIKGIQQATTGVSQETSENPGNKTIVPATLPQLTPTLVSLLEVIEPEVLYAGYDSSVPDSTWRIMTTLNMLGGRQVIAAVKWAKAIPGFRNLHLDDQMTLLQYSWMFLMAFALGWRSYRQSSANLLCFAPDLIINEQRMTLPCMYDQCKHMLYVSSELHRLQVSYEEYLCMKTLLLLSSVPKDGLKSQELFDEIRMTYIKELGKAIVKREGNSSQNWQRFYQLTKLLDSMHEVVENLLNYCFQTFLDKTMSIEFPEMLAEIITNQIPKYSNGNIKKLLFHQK
For assay [6] the target is unchanged. Briefly: GR-EFC Redistribution (AID 451; calls by dose curve; note: potency is the fitted concentration of half-maximal effect). Particulars: CHO-K1 GR-EFC translocation, beta-gal luminescence, 2 h. In outline:
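CHO-K1 cells stably expressing nuclear-localized β-gal enzyme acceptor and GR fused C-terminally to the enzyme donor fragment; ligand-driven nuclear translocation restores β-gal by complementation. Compounds titrated up to 46 uM final, 2 h at 37 °C; luminescence read.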

Assay [7] concerns the target Mitogen-activated protein kinase 10 (Mus musculus) (UniProt Q61831). Description: JNK3 AlphaScreen Assay (AID 530; active = well fitted curve in either direction with a large enough effect, not every such curve was filed as active;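 note: kinase came from lysate of stimulated human HepG2 cells; % is set by controls: 0 for no effect and ±100 for the full control effect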). Particulars: JNK3 lysate, c-Jun phosphorylation; series mostly up to 57.1 µM. Summed up: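 Phosphorylation of biotinylated GST-cJun(1-79) at Ser73 is measured by AlphaScreen proximity luminescence. Enzyme is JNK3 in HepG2 lysates activated with interleukin-1beta and tumor necrosis factor alpha; ATP is 10 uM final.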

Assay [8] addresses 3',5'-cyclic-AMP phosphodiesterase 4B (Homo sapiens) (UniProt Q07343). Description: qHTS Assay for Inhibitors of PDE-IV (AID 607; active = well fitted activation curve with a large enough effect in the main read-out, with a control signal flat, not every such curve was filed as active; note: potency is the fitted concentration of half-maximal effect). Particulars: HEK293 ACTOne CNG channel cells, membrane potential fluorescence; series mostly up to 22.9 µM. Summed up: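 Live HEK293 cells with a modified cyclic nucleotide-gated (CNG) channel report intracellular cAMP via membrane-potential dye fluorescence (ex 535/em 590 nm). Endogenous PDE-IV was targeted. Compounds were tested at up to 22.9 uM final; RO 20-1724 100 uM served as control.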
(Quantitative high-throughput screening tests each substance at several concentrations.)

Assay [9] in a line: qHTS Assay for Lipid Storage Modulators (AID 1519; calls by dose curve). Particulars: Drosophila S3 cells, BODIPY lipid droplet/cell ratio, laser cytometry, cells loaded with oleic acid; for activity change, negative = inhibition: at 57.5 µM (top of the series). In outline: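 Cells seeded at 5,000 per well were treated with compounds over a concentration series and loaded with oleic acid (400 uM, as added). Lipid droplet fluorescence (488 nm excitation, 500-530 nm channel) was read by laser-scanning cytometry and normalized to 20 uM Triacsin C.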

In assay [10] the target is Dual specificity protein kinase CLK4 (Homo sapiens) (UniProt Q9HAZ1). Description: qHTS Assay for Inhibitors of CDC-like Kinase 4 (ADP-Glo Assay) (AID 1771). Note: nearly all actives have a fitted effect of over 70% in size. Note: potency is the fitted concentration of half-maximal effect. Particulars: recombinant CLK4, ADP-Glo luminescence; series mostly up to 80 µM. Summed up: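 ADP production was read by ADP-Glo luminescence after residual ATP depletion, following 1 h room-temperature reaction of 25 nM Clk4, 1 uM ATP and 100 uM RS peptide with MgCl2, EGTA, DTT and Triton X-100.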
Dual specificity protein kinase CLK4 (Homo sapiens), sequence (Q9HAZ1 whole entry, looked up): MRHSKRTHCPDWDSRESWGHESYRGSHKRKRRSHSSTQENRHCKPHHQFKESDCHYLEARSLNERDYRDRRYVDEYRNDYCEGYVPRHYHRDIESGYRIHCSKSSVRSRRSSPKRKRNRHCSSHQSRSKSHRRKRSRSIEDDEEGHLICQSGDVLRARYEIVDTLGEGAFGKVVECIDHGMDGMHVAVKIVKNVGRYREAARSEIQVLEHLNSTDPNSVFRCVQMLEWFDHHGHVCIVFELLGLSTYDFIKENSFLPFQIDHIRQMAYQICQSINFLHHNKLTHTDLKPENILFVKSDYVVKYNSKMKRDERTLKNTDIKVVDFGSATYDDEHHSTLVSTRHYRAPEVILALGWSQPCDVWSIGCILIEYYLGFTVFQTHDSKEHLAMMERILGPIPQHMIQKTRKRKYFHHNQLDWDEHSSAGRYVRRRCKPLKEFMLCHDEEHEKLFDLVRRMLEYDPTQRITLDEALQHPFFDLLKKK

Assay [11] shares this target. Description: qHTS Assay for Inhibitors of CDC-like Kinase 4 (ADP-FP Assay) (AID 1795). Note: nearly all actives have a fitted effect of over 60% in size. Note: potency is the fitted concentration of half-maximal effect. Particulars: Transcreener ADP fluorescence polarization; series mostly up to 50 µM. In outline:
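Inhibition of ADP formation by 6.25 nM Clk4 is measured using 1 uM ATP and 100 uM RS repeat peptide over one hour. Produced ADP displaces a fluorescent tracer from antibody, lowering polarization.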

The target of assay [12] is Ubiquitin carboxyl-terminal hydrolase 1 (Homo sapiens) (UniProt O94782). Briefly: Inhibitors of USP1/UAF1: Pilot qHTS (AID 504865).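 Note: rhodamine fluorescence freed from ubiquitin-rhodamine substrate followed over time; top concentration of the series differs between compounds; % is set by controls: 0 for no effect and ±100 for the full control effect; nearly all actives have a fitted effect of over 35% in size.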 Particulars: purified USP1/UAF1, Ub-rhodamine cleavage fluorescence; series mostly up to 54.9 µM. Summed up: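 Kinetic fluorescence assay: 1nM USP1/UAF1, 15 min compound preincubation, then 150nM Ub-Rho; 480/540 nm.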
Ubiquitin carboxyl-terminal hydrolase 1 (Homo sapiens), sequence (O94782 whole entry, looked up): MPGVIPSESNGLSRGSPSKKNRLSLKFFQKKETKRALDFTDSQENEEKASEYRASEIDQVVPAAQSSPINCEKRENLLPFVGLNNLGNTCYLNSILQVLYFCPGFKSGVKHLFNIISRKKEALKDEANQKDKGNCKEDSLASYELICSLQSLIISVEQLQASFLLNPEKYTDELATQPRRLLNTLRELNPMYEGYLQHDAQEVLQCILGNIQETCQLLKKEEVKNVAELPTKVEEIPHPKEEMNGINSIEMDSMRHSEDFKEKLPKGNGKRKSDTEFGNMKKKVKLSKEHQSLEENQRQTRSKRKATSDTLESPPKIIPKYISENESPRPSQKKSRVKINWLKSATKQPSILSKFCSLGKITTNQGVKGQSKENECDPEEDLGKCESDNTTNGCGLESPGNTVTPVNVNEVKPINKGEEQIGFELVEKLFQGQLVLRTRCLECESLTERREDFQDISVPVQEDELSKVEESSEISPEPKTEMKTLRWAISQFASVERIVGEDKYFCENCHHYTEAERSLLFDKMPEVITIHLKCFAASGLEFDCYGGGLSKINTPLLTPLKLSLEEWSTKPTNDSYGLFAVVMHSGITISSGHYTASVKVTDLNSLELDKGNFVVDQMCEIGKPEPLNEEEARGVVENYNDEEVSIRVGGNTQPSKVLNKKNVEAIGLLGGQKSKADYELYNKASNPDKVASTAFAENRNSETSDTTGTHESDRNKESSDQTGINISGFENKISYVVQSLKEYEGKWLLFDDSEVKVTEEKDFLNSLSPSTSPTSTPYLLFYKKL
The nature of assay [13]: Primary qHTS for small molecule stabilizers of the endoplasmic reticulum resident proteome: Secreted ER Calcium Modulated Protein (SERCaMP) assay (AID 1508630). Note: % is set by controls: 0 for no effect and ±100 for the full control effect. Particulars: SH-SY5Y GLuc-SERCaMP (Gaussia luciferase released on ER calcium loss) secretion, thapsigargin, luminescence; series mostly up to 38.4 µM. Summed up: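 The SH-SY5Y reporter protocol was run at 3 concentrations up to 38.3 uM (primary) or 11 concentrations (follow-up): 16 h compound, 100 nM thapsigargin for 4 h, then extracellular luciferase luminescence.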

The nature of assay [14]: NFAT Signaling Pathway (AID 444; active = well fitted curve in either direction with a large enough effect, not every such curve was filed as active). Particulars: Jurkat NFAT-bla M1, carbachol, beta-lactamase ratio, 5 h; at 7.69 µM (top of the series) unless noted. Summed up:
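Jurkat cells carrying an NFAT-driven β-lactamase reporter and co-transfected muscarinic M1 receptor were treated with compound plus carbachol (1 uM final, an EC50 level) for 5 h at 37 °C. CCF4 loading followed for 1 h at RT; 460/530 nm ratio gave %activity.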

Assay [15] has as its target Cytochrome P450 3A4 (Homo sapiens) (UniProt P08684). Description: qHTS Assay for Inhibitors and Substrates of Cytochrome P450 3A4 (AID 884). Note: potency is the fitted concentration of half-maximal effect; nearly all actives have a fitted effect of over 50% in size. Particulars: recombinant CYP3A4, Luciferin-PPXE luminescence; series mostly up to 57.1 µM. In outline: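 Luminescent readout of luciferin produced by CYP3A4 (20 nM) dealkylation of Luciferin-PPXE, 25 uM (its KM). NADPH-driven reaction ran 60 min at RT after 10 min compound preincubation; data scaled to 57 uM ketoconazole as 100% inhibition.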

Assay [16] shares this target. Briefly: qHTS Assay for Activators of Cytochrome P450 3A4 (AID 885). Note: nearly all actives have a fitted effect of over 65% in size. Particulars: recombinant CYP3A4, Luciferin-PPXE luminescence, 60 min; series mostly up to 57.1 µM. Summed up: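 Using 20nM recombinant human CYP3A4 in potassium phosphate (200mM), substrate Luciferin-PPXE at 25uM, luminescent luciferin detection followed a 60-min RT NADPH reaction; data scaled to 57 uM ketoconazole.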

[17] abbreviates: measured here: cell count channel max response.
Setting [18] is: measured here: lipid channel max response.

SMILES strings stand for the structures. Inconclusive results are not listed. Activity calls are given as the source filed them. Unless noted, calls come from the whole dose curve; as a rule, active = well fitted curve in the direction sought with a large enough effect; inconclusive = small, poorly fitted or top-dose-only effect, or another doubt; inactive = no such curve, though single readings can be large; an effect the other way counts as inactive or inconclusive.

Cytochrome P450 1A2 (Homo sapiens), sequence (P05177 whole entry, looked up): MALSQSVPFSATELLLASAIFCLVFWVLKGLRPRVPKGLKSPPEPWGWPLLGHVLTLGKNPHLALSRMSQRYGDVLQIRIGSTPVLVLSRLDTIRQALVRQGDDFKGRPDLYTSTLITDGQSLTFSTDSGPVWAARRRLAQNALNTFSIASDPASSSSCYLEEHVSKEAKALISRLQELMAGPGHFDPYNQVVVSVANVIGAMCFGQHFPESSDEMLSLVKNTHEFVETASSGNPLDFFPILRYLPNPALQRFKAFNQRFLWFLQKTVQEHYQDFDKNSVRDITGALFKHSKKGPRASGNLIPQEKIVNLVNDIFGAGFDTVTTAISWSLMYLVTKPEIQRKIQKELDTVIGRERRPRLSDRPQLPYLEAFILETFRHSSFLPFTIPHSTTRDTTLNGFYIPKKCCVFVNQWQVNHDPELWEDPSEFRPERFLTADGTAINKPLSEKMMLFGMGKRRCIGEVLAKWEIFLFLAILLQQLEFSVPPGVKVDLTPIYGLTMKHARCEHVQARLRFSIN
Cytochrome P450 3A4 (Homo sapiens), sequence (P08684 whole entry, looked up): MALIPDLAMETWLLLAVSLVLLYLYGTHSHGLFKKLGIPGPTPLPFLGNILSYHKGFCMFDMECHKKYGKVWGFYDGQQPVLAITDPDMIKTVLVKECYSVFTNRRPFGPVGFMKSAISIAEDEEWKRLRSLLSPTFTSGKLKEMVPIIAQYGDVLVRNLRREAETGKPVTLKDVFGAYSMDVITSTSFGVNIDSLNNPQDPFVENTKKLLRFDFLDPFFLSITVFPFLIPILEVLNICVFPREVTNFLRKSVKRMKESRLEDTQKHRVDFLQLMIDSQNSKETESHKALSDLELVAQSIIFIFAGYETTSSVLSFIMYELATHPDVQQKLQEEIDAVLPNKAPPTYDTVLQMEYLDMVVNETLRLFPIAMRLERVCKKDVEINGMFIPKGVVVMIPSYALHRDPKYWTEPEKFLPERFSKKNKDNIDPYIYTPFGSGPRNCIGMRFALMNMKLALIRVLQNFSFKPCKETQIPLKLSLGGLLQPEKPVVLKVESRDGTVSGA
3',5'-cyclic-AMP phosphodiesterase 4B (Homo sapiens), sequence (Q07343 whole entry, looked up): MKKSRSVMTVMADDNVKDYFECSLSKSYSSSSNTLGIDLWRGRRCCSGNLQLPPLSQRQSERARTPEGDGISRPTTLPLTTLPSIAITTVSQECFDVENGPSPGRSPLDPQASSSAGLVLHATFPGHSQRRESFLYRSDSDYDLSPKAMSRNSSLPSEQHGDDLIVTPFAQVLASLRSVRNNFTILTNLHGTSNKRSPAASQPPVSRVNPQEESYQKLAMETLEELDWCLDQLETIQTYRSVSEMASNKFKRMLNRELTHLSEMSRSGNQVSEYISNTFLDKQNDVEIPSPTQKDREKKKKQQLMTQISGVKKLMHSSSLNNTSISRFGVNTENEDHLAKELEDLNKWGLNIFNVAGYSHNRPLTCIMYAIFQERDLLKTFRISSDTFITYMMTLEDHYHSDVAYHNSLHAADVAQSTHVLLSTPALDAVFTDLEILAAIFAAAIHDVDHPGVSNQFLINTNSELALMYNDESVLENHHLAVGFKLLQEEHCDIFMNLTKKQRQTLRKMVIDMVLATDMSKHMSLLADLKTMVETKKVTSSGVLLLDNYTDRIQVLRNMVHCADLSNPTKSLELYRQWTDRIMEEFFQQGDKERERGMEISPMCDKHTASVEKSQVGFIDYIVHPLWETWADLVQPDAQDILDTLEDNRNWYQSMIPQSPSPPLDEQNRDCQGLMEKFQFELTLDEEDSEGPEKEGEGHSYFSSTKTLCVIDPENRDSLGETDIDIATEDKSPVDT
Lysosomal acid glucosylceramidase (Homo sapiens), sequence (P04062 whole entry, looked up): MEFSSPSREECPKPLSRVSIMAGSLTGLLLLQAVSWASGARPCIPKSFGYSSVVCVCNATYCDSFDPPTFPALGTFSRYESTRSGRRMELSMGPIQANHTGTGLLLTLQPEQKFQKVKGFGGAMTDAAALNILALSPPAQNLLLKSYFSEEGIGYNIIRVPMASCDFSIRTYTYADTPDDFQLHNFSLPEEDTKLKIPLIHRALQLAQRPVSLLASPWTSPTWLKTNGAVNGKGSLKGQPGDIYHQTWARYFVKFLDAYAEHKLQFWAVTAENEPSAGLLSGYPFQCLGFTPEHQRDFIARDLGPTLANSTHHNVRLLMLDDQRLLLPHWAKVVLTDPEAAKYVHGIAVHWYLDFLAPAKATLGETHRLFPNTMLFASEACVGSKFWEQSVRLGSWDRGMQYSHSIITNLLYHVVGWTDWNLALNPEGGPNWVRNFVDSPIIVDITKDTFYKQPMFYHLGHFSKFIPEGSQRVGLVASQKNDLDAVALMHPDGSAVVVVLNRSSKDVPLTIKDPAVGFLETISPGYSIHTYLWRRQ

Turning to `c1cncc(-c2cncnc2NC2CCNCC2)c1`, the Potency is > 11.4 µM (inactive) in [1], 12.6 µM (active) in assay [3], > 46 µM (inactive) in assay [5] and > 46 µM (inactive) in assay [6]. The activity change, negative = inhibition in [2] was 11.1% (inactive); in assay [9] it was 6.71% (inactive). For the same compound, in assay [4], the activity, negative = inhibition is 5.17% (inactive). The compound was classed as inactive in [7]. Further, the Potency entry in assay [8], in assay [10], in assay [11], in [12] and in assay [13] was “inactive” in each case. The max response was determined as 15.6% in assay [9] (setting [17]) and 20% in assay [9] (setting [18]).
`CS(=O)(=O)Nc1cccc(-c2cncnc2Nc2ccc(F)cc2)c1`: the activity change, negative = inhibition was -19.4% (inactive) in [2], 26% (inactive) in [14] and 8.07% (inactive) in assay [9]. Moreover, the Potency in assay [3] is 5.01 µM (active); in assay [5], > 46 µM (inactive); in assay [6], > 46 µM (inactive); in [15], 0.316 µM (active); in assay [10], 31.6 µM (active). Besides, in [4], the activity, negative = inhibition is 13.7% (inactive). Also, the compound was called inactive in assay [7]. The Potency result in assay [8], in assay [16], in assay [11], in [12] and in [13] was “inactive” throughout. Further, the max response was 21.9% in assay [9] (setting [17]) and 26.3% in assay [9] (setting [18]).
`O=c1cnc2cnc(Nc3ccccc3)nc2n1Cc1ccc(F)cc1`: the Potency in [1] was > 11.4 µM (inactive); in assay [3], 1 µM (active); in assay [5] it was > 9.22 µM (inactive); in assay [6], > 46 µM (inactive). In addition, the activity change, negative = inhibition in assay [2] is -17.4% (inactive); in [14], 3.72% (inactive); in assay [9], 6.15% (inactive). In addition, the activity, negative = inhibition in [4] is -3.92% (inactive). The outcome in assay [7] was inactive. Moreover, the max response worked out at 9.12% in assay [9] (setting [17]) and 14.4% in assay [9] (setting [18]). The Potency result in [11], in [12] and in [13] was “inactive” throughout.
As for `O=c1cnc2cnc(Nc3ccccc3)nc2n1C1CC1`, the Potency was > 11.4 µM (inactive) in assay [1]; 0.631 µM (active) in [3]; > 9.22 µM (inactive) in assay [5]; > 46 µM (inactive) in assay [6]; 2.51 µM (active) in assay [10]; 1.58 µM (active) in [11]. In addition, the activity change, negative = inhibition in [2] was -23.3% (inactive); in [14], -2.7% (inactive); in assay [9], -0.874% (inactive). For the same compound, the activity, negative = inhibition in [4] was -21.3% (inactive). Further, the Potency entry in assay [16], in assay [12] and in [13] was “inactive” throughout. The results for the max response in assay [9] (setting [17]) and in [9] (setting [18]) were 4.87% and 2.12%, respectively.
With `CCNc1ncc2nc(C)c(=O)n(C3CC3)c2n1`, the Potency in assay [1] is > 11.4 µM (inactive); in [3], 5.01 µM (active); in [5], > 9.22 µM (inactive); in assay [6], > 46 µM (inactive); in assay [8] it was 2.51 µM (active). In addition, the values for the activity change, negative = inhibition in [2], in [14] and in assay [9] were -8.59% (inactive), -13.9% (inactive) and -1.33% (inactive), respectively. Also, in [4], the activity, negative = inhibition was -2.73% (inactive). For the same compound, the compound was classed as inactive in assay [7]. The max response is 6.66% in assay [9] (setting [17]) and 4.64% in assay [9] (setting [18]). Also, the Potency entry in [11], in assay [12] and in [13] was “inactive” in each case.
On to `COc1ccc(-c2nc3cnc(N4CCOCC4)nc3n(-c3ccccc3)c2=O)cc1`, for which the results for the Potency in assay [1], in assay [5] and in [6] were > 11.4 µM (inactive), > 9.22 µM (inactive) and > 46 µM (inactive), respectively. For the same compound, the activity change, negative = inhibition in [2] is 25.7% (inactive); in assay [14], 23.9% (inactive); in [9], 1.08% (inactive). For the same compound, in assay [4], the activity, negative = inhibition was 13.1% (inactive). For the same compound, the compound was called inactive in assay [7]. Also, the Potency entry in assay [8], in [10], in assay [11], in assay [12] and in assay [13] was “inactive” throughout. In addition, the max response was 22% in assay [9] (setting [17]) and 21.4% in [9] (setting [18]).

These data come from PubChem BioAssay (NCATS).
